We go through 58 compounds from PubChem BioAssay AID485297 (National Center for Advancing Translational Sciences (NCATS), 2010).

About 9,100 (2.8%) of roughly 320,000 compounds were called active. Entries that show only a call come without a potency. Another 3% or so got no clear call; they are omitted. Calls follow the shape of the dose curve; as a rule, active = well fitted activation curve with a large enough effect; inconclusive = small, poorly fitted or top-dose-only effect; inactive = no such curve, though single readings can be large or run the other way. Many of the other results were omitted from the sample, so actives are more common in it than they were.
Potency is read from the fitted curve at half-maximal effect.

The experiment is described as follows: qHTS Assay for Rab9 Promoter Activators. Also: nearly all actives have a fitted effect of over 60% in size. The settings on record: Huh7 Rab9 promoter-luciferase reporter, luminescence, 24 h; series mostly up to 9.22 µM. The essentials:
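Rab9 promoter-driven luciferase in stably transfected Huh7 cells; 1500 cells/well rested 2 h, exposed to compound in DMSO for 24 h at 37 °C, 5% CO2. Luminescence read 10 min after adding luciferase reagent at ambient temperature.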
Consider `CCc1sc(C(=O)N2CCN(CC(=O)Nc3cccc(F)c3)CC2)cc1C`, for which the Potency entry is “inactive”. Regarding `COc1ccccc1N1CCN(C(=O)C(=O)N/N=C/c2ccccc2F)CC1`, the Potency result is “inactive”. Same read-out and setting: then `COc1cc(C(c2c(NC(=O)c3ccco3)sc(C)c2C)N2CCOCC2)cc(OC)c1OC` (stereo not drawn), with “inactive”. In the case of `COc1ccccc1OCC(=O)Nc1c2c(nn1-c1ccc(F)cc1)CS(=O)(=O)C2`, the Potency result is “inactive”.

As to `CCOc1cc(CNCCN(C)C)c(Cl)cc1OCC(=O)NCCc1ccccc1`, the Potency entry was “inactive”.

With `O=C1CC[C@H](O)CCN1[C@H](CSc1ccc(Br)cc1)Cc1ccccc1`, the Potency result is “inactive”.

In the case of `COc1ccccc1CNS(=O)(=O)c1cc(C(=O)NCc2ccccn2)c(Cl)cc1Cl`, the Potency entry is “inactive”. On to `O=C(CSc1nc2ccccc2[nH]1)c1cccs1`, for which the Potency was 2000 nM (active). For the compound `O=C(Nc1ccc2ccccc2c1)/C(=C\c1ccc2c(c1)OCO2)NC(=O)c1ccco1`, the Potency entry was “inactive”. For the compound `CCC(C)N(C)C1CCN(C(=S)Nc2ccc(OC)cc2)CC1` (stereo not drawn), the Potency result was “inactive”. On to `Cc1ccc(C(=O)CN2C(=O)NC3(CCOc4ccccc43)C2=O)s1` (stereo not drawn), for which the Potency entry is “inactive”. `Cc1cc(O)cc(O)c1C(=O)Cc1cnn(-c2ccccc2)c1`: the Potency result was “inactive”. Take `C=CCN1C(=O)C(Cc2cccc(Cl)c2)S/C1=N/N=C/c1ccco1` (stereo not drawn): the Potency entry is “inactive”. Consider `CCOc1ccc(NC(=O)c2ccc(NC(=O)COC(=O)c3ccc(NC(=O)CC#N)cc3)cc2)cc1`, for which the Potency is 2240 nM (active).

Regarding `Cc1csc(NC(=O)C2=COCCO2)n1`, the Potency is 3550 nM (active).

On to `Cc1nc(-c2ccccc2)sc1C(=O)/C=C/N(C)C`, for which the Potency is 2820 nM (active). Take `O=c1c(Cl)c(NC2CC2)cnn1-c1ccccc1`: the Potency result is “inactive”. As for `Cc1ccc(C(=O)Nc2ccc(NC(=O)c3cccs3)cc2)c(C)c1`, the Potency entry was “inactive”. Still for that read-out and setting: under `COc1ccc(NC(=S)N2N=CCC2c2ccccc2)cc1` (stereo not drawn) stands 3160 nM (active); under `COc1ccc(S(=O)(=O)N2CCOCC2)cc1NC(=O)CC1CC2CCC1C2` (stereo not drawn), “inactive”; under `COc1cc(SC)ccc1C(=O)N(Cc1ccccc1)c1ccccc1`, “inactive”. Still for that read-out and setting: then `O=C(COC(=O)C1(c2ccc(F)cc2)CCCC1)N1CCNC1=O`, with “inactive”; and `CN1CCN(S(=O)(=O)c2cccc(C(=O)Nc3sccc3C#N)c2)CC1`, with “inactive”; and `CCCC(NCC(=O)Nc1ccccc1C(=O)NC1CC1)c1ccccc1` (stereo not drawn), with “inactive”.

As to `Cc1cccc(NC(=O)/C=C/c2ccc3c(c2)OCO3)n1`, the Potency is 562 nM (active).

For `CCCOC1CCCN(C(=O)c2cc(COc3cncc(Cl)c3)on2)C1` (stereo not drawn), the Potency was 1410 nM (active). Still for that read-out and setting: under `Cc1cc(NC(=O)COc2ccc([N+](=O)[O-])cc2)no1` stands “inactive”; under `COc1ccc(C(=O)NCCNc2ccc([N+](=O)[O-])cn2)cc1`, “inactive”.

For the compound `O=C(CCN1c2ccccc2Sc2ccccc21)Nc1ccccc1`, the Potency result was “inactive”.

For `O=C(Nc1ccccc1)c1cc2ccccc2[nH]1`, the Potency was 2510 nM (active). Take `O=C(COC(=O)CCCSc1nc2ccccc2[nH]1)Nc1ccc(Oc2ccccc2)cc1`: the Potency entry is “inactive”. For the compound `C=CCN(c1ccccc1C(=O)NCC(=O)OCC)S(=O)(=O)c1ccc(C)cc1`, the Potency entry was “inactive”. Consider `O=C(NCc1cccnc1)c1nc(-c2cccs2)no1`, for which the Potency entry is “inactive”. In the case of `COc1ccc(Cc2nc3ccc(C(=O)NCC4CCOCC4)cc3o2)cc1OC`, the Potency entry is “inactive”. As for `Cc1ccc(SCCC(=O)NCc2ccccn2)cc1`, the Potency entry was “inactive”.

Regarding `CC(=O)Nc1cccc(-c2cnc3ccccc3n2)c1`, the Potency was 3980 nM (active).

With `CCCCCN(C(=O)CCC(=O)OCC(=O)NCc1ccc(OC)cc1)c1c(N)n(CCCC)c(=O)[nH]c1=O`, the Potency entry is “inactive”.

With `CC(C)C(NC(=O)c1c(F)cccc1F)C(=O)NCc1ccncc1` (stereo not drawn), the Potency entry was “inactive”. As to `O=C(N/C(=C\c1ccc([N+](=O)[O-])cc1)C(=O)N1CCOCC1)c1cccc(Br)c1`, the Potency result is “inactive”.

With `COc1ccc2[nH]c(C(=O)Nc3ccccc3Cl)cc2c1`, the Potency entry is “inactive”.

As to `COCC1CCCN(Cc2nc(-c3ccc4c(c3)OCO4)no2)C1` (stereo not drawn), the Potency was 3160 nM (active). On the same count and under the same terms, then `CCCNS(=O)(=O)c1ccc(CCC(=O)NCc2cccnc2)cc1`, with “inactive”. As to `O=C(Nc1cccnc1Cl)c1cc(-c2cccc(Cl)c2)on1`, the Potency result was “inactive”.

On to `Cc1ccc(-n2c(C)cc(/C=C(\C#N)C(=O)NCC3CCCO3)c2C)cc1` (stereo not drawn), for which the Potency is 3980 nM (active). As to `COc1ccc(-c2nc(-c3ccccc3)no2)c(OC)c1`, the Potency was 3980 nM (active). Same read-out and setting: then `CC(=O)c1ccc(N2CCN(C(=O)CCc3ccccc3)CC2)cc1`, with “inactive”. Take `COc1ccc(-c2nnc3n2CCCCC3)cc1`: the Potency result is “inactive”. Take `CCc1noc(C)c1C(=O)Nc1nc2ccc(OC)cc2s1`: the Potency result was “inactive”. The same measure, in the same setting: then `CCOC(=O)c1sc(=NC(=O)c2ccc(Br)cc2)n(C)c1C`, with “inactive”. For `Cc1nc(N2CCCCC2)sc1C=O`, the Potency entry was “inactive”.

On to `CCOc1ncccc1C(=O)OCC(=O)N1c2ccccc2CC1C` (stereo not drawn), for which the Potency result was “inactive”. For the compound `O=C(Nc1ccncc1)c1ccc([N+](=O)[O-])cc1Cl`, the activation, negative = inhibition was 1.06% [at 1.84 µM] (inactive). On to `CC(C)c1cc(C(N)=O)c(NC(=O)c2cccc(COc3ccc(Br)cc3)c2)s1`, for which the Potency is 1260 nM (active). Take `COc1ccc(NC(=O)CC2SC(N3CCCCC3)=NC2=O)cc1OC` (stereo not drawn): the Potency result is “inactive”. The same measure, in the same setting: then `O=Cc1ccc(Oc2cccc(C(F)(F)F)c2)nc1`, with “inactive”; and `COc1cccc(CNC(=O)COc2cc(O)c3c(c2)OC(C)(C)CC3=O)c1`, with “inactive”.

As to `CC(NC(=O)COC(=O)c1ccc2c(c1)OCO2)c1ccccc1` (stereo not drawn), the Potency entry was “inactive”. Turning to `COc1ccc(Oc2c(Cl)cnn(-c3ccccc3)c2=O)cc1`, the Potency entry was “inactive”.
